Bead autofluor = compound fluorescence in toxin protease inhibitor counterscreen. compound autofluorescence counterscreen, microsphere flow cytometry; active compounds read high. fluorescence intensity (no concentration beside the values). 360,000 compounds, 3.1% hits. AID 624483; in the data active means fluorescence intensity above about 16000; inconclusive means no clear call, values can overlap the other calls
BH1578 lux ind = inducers of Vibrio cholerae quorum light production without autoinducers, primary screen, BH1578 luxS cqsA deficient, single point. V. cholerae BH1578 lux reporter, luminescence, 6 h. activation, % at 18.7 µM. 350,000 compounds, 0.16% hits. AID 588436, 2011; in the data active means activation mostly above about 9.7%, no sharp cut-off; inconclusive means no clear call, values can overlap the other calls; inactive means mostly below about 3.7%
BJeLR viability = MLPCN primary cell-based screen for lethality selective to Ras in HRASV12 cells | BJeLR (HRASV12) viability, CellTiter-Glo ATP luminescence, 48 h | 300,000 compounds, 0.17% hits | inhibition, % (test concentration not listed); in the data active means inhibition above about 50%; inconclusive means no clear call, values can overlap the other calls
BoNT-A LC inh2 = BoNT/A light chain protease inhibitors, primary screen, biochemical, flow cytometry, MLPCN library; Botulinum neurotoxin type A light chain protease (Clostridium botulinum A str. ATCC 3502); multiplex microsphere protease substrate cleavage; inhibition, % at 10 µM; 360,000 compounds, 0.17% hits; AID 588499, 2011; further: plate controls were buffer without enzyme for full effect and enzyme alone for no effect
Anthrax LF prot = Bacillus anthracis LF protease inhibitors, primary screen, biochemical, multiplex microsphere, MLPCN library. Lethal factor (Bacillus anthracis), P15917. multiplex microsphere protease cleavage assay. inhibition, % at 10 µM. 360,000 compounds, 0.12% hits. AID 588501, 2011; further: plate controls were buffer without enzyme for full effect and enzyme alone for no effect
Target sequence (P15917 whole entry, looked up): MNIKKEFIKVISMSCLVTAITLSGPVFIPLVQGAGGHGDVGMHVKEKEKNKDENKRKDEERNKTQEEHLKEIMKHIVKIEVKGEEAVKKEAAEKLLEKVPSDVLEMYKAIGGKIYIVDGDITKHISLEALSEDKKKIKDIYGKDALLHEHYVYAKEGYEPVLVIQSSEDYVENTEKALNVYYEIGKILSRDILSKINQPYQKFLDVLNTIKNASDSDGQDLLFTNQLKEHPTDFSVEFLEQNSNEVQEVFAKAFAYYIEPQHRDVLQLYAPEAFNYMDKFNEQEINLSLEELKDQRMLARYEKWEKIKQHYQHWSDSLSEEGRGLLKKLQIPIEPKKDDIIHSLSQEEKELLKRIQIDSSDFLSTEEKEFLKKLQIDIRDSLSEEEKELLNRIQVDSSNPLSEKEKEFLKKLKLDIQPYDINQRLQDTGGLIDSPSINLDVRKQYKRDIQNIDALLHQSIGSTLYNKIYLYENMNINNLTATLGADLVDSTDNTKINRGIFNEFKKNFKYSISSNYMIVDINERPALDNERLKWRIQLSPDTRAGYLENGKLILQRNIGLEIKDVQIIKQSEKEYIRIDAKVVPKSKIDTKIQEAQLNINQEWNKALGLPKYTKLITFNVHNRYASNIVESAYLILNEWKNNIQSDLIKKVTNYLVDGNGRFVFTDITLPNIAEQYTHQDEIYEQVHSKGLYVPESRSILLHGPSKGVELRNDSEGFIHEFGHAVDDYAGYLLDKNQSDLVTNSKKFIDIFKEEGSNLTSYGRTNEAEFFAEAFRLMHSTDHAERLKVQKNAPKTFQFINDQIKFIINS
BoNT F protease = BoNT/F light chain protease inhibitors, primary screen, biochemical, flow cytometry, MLPCN library. 360,000 compounds, 0.22% hits. inhibition, % at 10 µM. Multiplex microsphere protease cleavage assay. Botulinum neurotoxin type F light chain protease (Clostridium botulinum); in the data active means inhibition above about 35%, passing the limit was not always enough; inconclusive means no clear call, values can overlap the other calls; further: plate controls were buffer without enzyme for full effect and enzyme alone for no effect
* = called active by the depositor; i = inactive; u = inconclusive; x = not tested or not shown. The list is not random: actives were taken first. Their share in the collection is about 3.7%. Unless noted, no stated cut-off is given here; in the data, active means inhibition above about 30%; inconclusive means no clear call, values can overlap the other calls; inactive means below that.

SMILES	Bead autofluor	BH1578 lux ind	BJeLR viability	BoNT-A LC inh2	Anthrax LF prot	BoNT F protease
O=c1[nH]n(-c2ccc(Cl)cc2)c(=O)c(Cl)c1Cl	21602*	i	4	u	0	-3
CCN(CC)C(=O)C1=C(C)NC(=O)NC1c1ccccc1F (stereo not drawn)	x	x	5	x	x	x
CC(C)CCNC(=O)c1ccc(CSCc2cccc(F)c2)o1	17562*	-2	-6	5	-4	4
Cc1ccc(CSc2nc3ccncc3[nH]2)cc1	5911	-1	24	0	-1	0
CC1Cc2ccccc2N1C(=O)CN1CCCCC1 (stereo not drawn)	3845	i	-4	1	-7	-17
CCC(=O)Nc1ccc(S(=O)(=O)NC[C@H]2O[C@@H](n3cnc4c(=O)[nH]c(N)nc43)[C@H](O)[C@@H]2O)cc1	4420	x	x	0	-3	-1
COc1cccc(N2CCN(C(=O)c3[nH]c(C)c(C(C)=O)c3C)CC2)c1	4014	-8	27	-1	-2	-3
COCCNC(=O)C(c1ccco1)N(C(=O)Cn1nnc2ccccc21)c1ccccc1C (stereo not drawn)	4873	0	7	1	1	-5
Cc1ccc(-n2c(CCC(=O)O)ccc2-c2cccs2)cc1	23564*	i	-8	-2	4	-2
COc1ccc(N2c3ccccc3CN(Cc3ccccc3)[C@@H](C)[C@H]2Cc2cccnc2)cc1	3629	0	x	-1	-7	-3
CCc1c(C)sc(NC(=O)c2cccs2)c1C(=O)OC(C)C	12819	i	-9	-1	-6	-6
COc1ccc(N(CC(=O)Nc2cccc(SC)c2)S(C)(=O)=O)cc1Cl	3280	x	-3	-1	-1	6
CCOc1ccccc1NC(=O)C1CCCN1S(=O)(=O)c1ccc2c(c1)C(C)(C)C(=O)N2C (stereo not drawn)	5526	0	x	0	-1	-8
O=C(c1ccc(Cl)cc1)N1CCC2(CC1)OCCO2	3627	i	6	-1	4	24
Cc1ccccc1-c1nc(CN2CCC(C(=O)NCCCN3CCCC3)CC2)c(C)o1	17690*	-3	2	-2	-6	-8
COc1ccc2c(c1)C(=O)O[C@@H](c1ccccc1)C[C@@H](O)C(=O)CC2	5956	x	x	0	-9	2
Cc1nnc(SCC(=O)c2ccc(S(=O)(=O)N3CCOCC3)cc2)n1-c1ccccc1	24041*	i	4	u	-2	-6
COc1ccc(CN2C(=O)CCC2(C)c2nnnn2-c2ccc3c(c2)OCCO3)cc1OC (stereo not drawn)	6323	x	x	1	-3	-11
CC(CN1CCCCC1)NC(=O)c1scnc1-c1ccccc1 (stereo not drawn)	5349	x	x	0	-3	-9
COc1ccc(OC)c(NS(=O)(=O)c2ccc3[nH]c(=O)[nH]c3c2)c1	3413	i	x	0	3	0
CCOC(=O)c1c(C)c(C(=O)NCc2ccc3c(c2)OCO3)c(C)n1C	16759*	i	-9	-2	-2	-8
CCOc1ccc(NC(=O)c2cccc(-n3cnnn3)c2)cc1	23535*	-2	-2	u	-2	-4
CN1CCN(C(=O)CN(Cc2ccccc2)S(C)(=O)=O)CC1	22469*	0	3	0	1	0
CC12CC3(C)CC(C)(C1)CC(C(=O)NC1=NCCS1)(C2)C3	23810*	i	7	u	-3	-18
COc1ccc(S(=O)(=O)NCCOc2ccccc2)cc1OC	22108*	i	6	1	0	4
SMILES	Bead autofluor	BH1578 lux ind	BJeLR viability	BoNT-A LC inh2	Anthrax LF prot	BoNT F protease
O=c1ccc(S(=O)(=O)N2CCCC2)cn1Cc1nc(-c2ccc(F)cc2)no1	57271*	1	x	-213	-56	-373
CCOC(=O)CCCCC(=O)c1[nH]c(=O)[nH]c1C[n+]1ccccc1	x	x	7	x	x	x
CCc1ccc(/C=N/NC(=O)c2cc(-c3ccncc3)nc3ccccc23)s1	2203	0	14	-1	2	-9
COc1ccccc1OC(C)c1nnc(SCC(=O)Nc2c(C)n(C)n(-c3ccccc3)c2=O)n1-c1ccccc1 (stereo not drawn)	21279*	i	-7	4	-1	4
O=C(c1cccs1)N1C[C@@H](n2cc(-c3ccc(F)cc3)nn2)[C@H](O)C[C@@H]1c1ccccc1	3950	0	x	0	-3	-8
COC(=O)c1ccc(NC(=O)c2ccccc2C(=O)Nc2ccc(C(=O)OC)cc2)cc1	6278	-2	5	0	-4	-4
COc1cccc(C(O)c2ncc(-c3cccc4ccccc34)[nH]2)c1 (stereo not drawn)	3356	i	x	0	-5	-1
Cc1nc2ccccc2c(=O)n1-c1cccnc1	21722*	-3	4	u	-2	4
O=C(CC[C@H]1O[C@@H](n2ccc(=O)[nH]c2=O)[C@H](O)[C@@H]1O)N[C@@H](Cc1ccccc1)C(=O)NCC1CCCCC1	5485	x	x	1	1	-2
COc1ccc(Cc2c(-c3ccccc3)nc3ccc(Br)cn23)c(C)c1	5928	x	x	40*	21	-1
COc1ccccc1-c1nnc(N)s1	3453	-2	-9	1	-4	2
O=C(Nc1ccncc1)C1CC(=O)N(Cc2ccccc2)C1 (stereo not drawn)	5629	-1	x	0	5	-3
CCC(C)NC(=O)COc1ccc(Br)c(C)c1 (stereo not drawn)	20456*	0	1	-1	-4	-3
OCCCn1c(-c2ccccc2)nc(=S)c2c1CCCC2	21784*	i	-3	u	1	2
O=C(CSc1ncn(-c2ccccc2)n1)NCc1ccccc1	23754*	3	2	u	0	-4
CCOC(=O)C1(C)CCCN(C(=O)c2cccc(C(F)(F)F)c2)C1 (stereo not drawn)	4015	0	x	-1	-16	-16
O=c1[nH][nH]c2c1[C@H](c1ccc(Cl)cc1)O[C@H](C1CCCC1)C2	5899	x	x	0	5	-7
Cn1c(C(=O)N2CCC(C(=O)N3CCN(Cc4ccc5c(c4)OCO5)CC3)CC2)cc2sccc21	6690	0	-3	-1	-4	-3
CCOc1cc(C(=O)Nc2cnccn2)cc(OCC)c1OCC	20443*	-3	8	-3	-1	-2
